Test results: paper PMC7819943, “Rice protein-binding microarrays: a tool to detect cis-acting elements near promoter regions in rice”
Whole data set: some 68,000 sequences, median “fluorescence intensity (a.u.)” near 9,100, cut for the highest 2% near 16,000. Only a selection was taken, and the highest values are over-represented in it overall.

target: OsWRKY34 (Oryza sativa, UniProt Q0JBA9 1-250); experiment: protein-binding microarray (RPBM); PBS, 2% BSA, 51.3 ng/ul salmon testes DNA, 50 uM zinc acetate, 200 nM TF, 25 C, 1 h; high values mean tight binding; settings: protein: recombinant; tags: N-terminal polyhistidine and DsRed monomer fusion (pET32a); label: CyDye5-dUTP incorporated in the synthesized complementary strand; 3' TTTTT single-stranded linker to array surface; dsDNA, one strand shown
Outline: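 Transcription factors were made in E. coli BL21-CodonPlus as N-terminal fusions to a polyhistidine tag and DsRed, then purified on Ni–NTA. After primer extension with Cy5-dUTP and blocking with 2% BSA, a custom Agilent array was exposed for 1 h at 25 °C to 200 nM protein in PBS, 2% BSA, salmon testes DNA and 50 µM zinc acetate. Washed arrays were scanned on an Axon 4000B, and the binding signal is per-feature fluorescence intensity in arbitrary units.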

Chain of OsWRKY34 (Q0JBA9 entry or part of it): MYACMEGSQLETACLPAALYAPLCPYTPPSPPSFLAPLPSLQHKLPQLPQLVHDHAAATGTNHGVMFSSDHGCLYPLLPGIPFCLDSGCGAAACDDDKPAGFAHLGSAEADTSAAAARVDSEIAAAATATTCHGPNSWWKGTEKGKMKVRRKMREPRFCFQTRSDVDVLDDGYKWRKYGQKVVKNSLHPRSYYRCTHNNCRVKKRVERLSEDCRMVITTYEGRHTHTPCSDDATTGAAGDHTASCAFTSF

Sequence | binding signal
GACATAAGTTTATTATCTATATCCATAGTACGTTTAATCCCGGAGTCACCTAGTGCAG | 10100 fluorescence intensity (a.u.)
GAGACGTTGTATATCTGGTTTTGTGGTTTGGGGATGTTTTCGGAGTCACCTAGTGCAG | 20100 fluorescence intensity (a.u.)
TTCTTGGTTTTGAGTTCTCTTCTCGGTTTTCTCTTTAGCGCGGAGTCACCTAGTGCAG | 9000 fluorescence intensity (a.u.)
TTGACTGGGTTTTTCTTTTTTTTTTCTGTTTTGTTGTTTGCGGAGTCACCTAGTGCAG | 10100 fluorescence intensity (a.u.)
ATCGTCCTCTGCACCTGCACACATCATCACTGGGACAACCCGGAGTCACCTAGTGCAG | 8140 fluorescence intensity (a.u.)
GATACAACCATTGCTCACATCATGGATGAACAAGATGACACGGAGTCACCTAGTGCAG | 8160 fluorescence intensity (a.u.)
GTGGCGGCGGGTGGGGCCCATCTCATGGCTGCTGCCTCTGCGGAGTCACCTAGTGCAG | 10800 fluorescence intensity (a.u.)
GTAAACTTATTCTTTGGGCGTTGTTATTATTTGGGGCAATCGGAGTCACCTAGTGCAG | 11400 fluorescence intensity (a.u.)
GGTTTTGCGGTTGAGCGAAACGACCCAATGGGAATCAAGACGGAGTCACCTAGTGCAG | 60000 fluorescence intensity (a.u.)
GCTGTGTGTACATATTACTAGTACTACTTAATACGTGCTTCGGAGTCACCTAGTGCAG | 11200 fluorescence intensity (a.u.)
CCCTAAACAGGTCAACCTCAGGTGTTGACTAGAGTACTAGCGGAGTCACCTAGTGCAG | 8290 fluorescence intensity (a.u.)
TAAGCACAGTTGACTTTTTTTTTGGTGTGTTCCGGTGTATCGGAGTCACCTAGTGCAG | 20900 fluorescence intensity (a.u.)
CCACACTCCTCGCTCGCCTGCCTCTCTGTTCTTAATTAGCCGGAGTCACCTAGTGCAG | 8750 fluorescence intensity (a.u.)
ATCCTCTCCCGCACCAGCTATAAACCGCCACACGCCCTCGCGGAGTCACCTAGTGCAG | 8650 fluorescence intensity (a.u.)
ACTTTTAAACCCATGTTTTACCATTCATCTTAATAAAAAACGGAGTCACCTAGTGCAG | 8840 fluorescence intensity (a.u.)
TTGGCGCGCGGTTGGTGGGGCGGTGGTGGTGGTGGTGCCTCGGAGTCACCTAGTGCAG | 17400 fluorescence intensity (a.u.)
AAACGCTGTGGTGGGTGGTGGTGCGGATGGGGAGGTGTGGCGGAGTCACCTAGTGCAG | 14100 fluorescence intensity (a.u.)
TCGTTTGGTTGGCGGGAGTTTTAAGAGGGATTAGGAGTTTCGGAGTCACCTAGTGCAG | 9020 fluorescence intensity (a.u.)
CCGAGCACCCACCCGCCGCCGCCGCCGTCGCCGATTCATGCGGAGTCACCTAGTGCAG | 9080 fluorescence intensity (a.u.)
CTGCGGGGAGGTGTAGGAGGAGGAGGGCGGAGGAGGTGGTCGGAGTCACCTAGTGCAG | 8780 fluorescence intensity (a.u.)
GGGTTTTTGGTTTTGGTTTTGATTTTGATTTTGATTTTGACGGAGTCACCTAGTGCAG | 16400 fluorescence intensity (a.u.)
TGTTGGTGGTGAGGTGTGAGGTGAGGTGGGGTGGTGTGGCCGGAGTCACCTAGTGCAG | 10100 fluorescence intensity (a.u.)
TTTAGCACGTATTTGACCGTTCGTCTTATTCAAAAACTTTCGGAGTCACCTAGTGCAG | 8790 fluorescence intensity (a.u.)

Sequence | binding signal
TGACGCCGTTGACTTTTTTAAACATGTTTGATCGTTCGTCCGGAGTCACCTAGTGCAG | 35900 fluorescence intensity (a.u.)
CATGTTAATTTTCTACTACAGCTTAGGTTGATGCTATGTTCGGAGTCACCTAGTGCAG | 8270 fluorescence intensity (a.u.)
CAACCTCTTGCTAACTTTCCTTTGAGTCTATCTCTCTCATCGGAGTCACCTAGTGCAG | 10700 fluorescence intensity (a.u.)
TCCTCCTCGCCGCCCGGCGAATCCCGCGCCTCCTCGCTTCCGGAGTCACCTAGTGCAG | 9070 fluorescence intensity (a.u.)
AACGTACCACTCCCGTGGGCCGGACCAACACTCCTTCCCACGGAGTCACCTAGTGCAG | 9510 fluorescence intensity (a.u.)
TTGTAAGTTAGGGACCTGTTGTATCTGATTTTTTGGTTGACGGAGTCACCTAGTGCAG | 8210 fluorescence intensity (a.u.)
GTAGGAGGAGGAGGAGGAGGTGGTGGTGGTGGTGGTGATGCGGAGTCACCTAGTGCAG | 15100 fluorescence intensity (a.u.)
TTCTTTTTTTGTGGGGAGAGGCGGGCTGTTTTTTTCTTGCCGGAGTCACCTAGTGCAG | 15900 fluorescence intensity (a.u.)
GTTTATTTGGGTTCTCTTATGTGTTGGTGTGTCGATGACCCGGAGTCACCTAGTGCAG | 8940 fluorescence intensity (a.u.)
ATTTTTTTGGGCGCGGGTTGGAGCCGGTTTGACTAAAAGGCGGAGTCACCTAGTGCAG | 8310 fluorescence intensity (a.u.)
TGATGTCTTATCTCGGGTCTCATCTTTTCGCTTATGCTTACGGAGTCACCTAGTGCAG | 8990 fluorescence intensity (a.u.)
GTAATTAACCAGAATTCAGGTTTTGTCAGTGCCACCATCACGGAGTCACCTAGTGCAG | 9850 fluorescence intensity (a.u.)
TTCGTGGATGGGGTGGGCTCTTTCTCACTGTTATATTGTCCGGAGTCACCTAGTGCAG | 27500 fluorescence intensity (a.u.)
TTCTTTTTCGTTTTCTTCTCATTCTTCTTTTTTTTCCTTTCGGAGTCACCTAGTGCAG | 14300 fluorescence intensity (a.u.)
TTGATGGGTTTTGGGTTTTTGTGCTGCTCCTTTTTCGTAACGGAGTCACCTAGTGCAG | 19800 fluorescence intensity (a.u.)
GTCCAGGTTGGTTTTCATGGGTCGAGTGGCATCAGATGGGCGGAGTCACCTAGTGCAG | 10100 fluorescence intensity (a.u.)
TCCCTCCATCCCAAAATGTTATCTTTGACGTCGTTGACTTCGGAGTCACCTAGTGCAG | 10900 fluorescence intensity (a.u.)
TATCTCTCTCCCGCTGACAACCCGGTCACACCGAACCAACCGGAGTCACCTAGTGCAG | 8990 fluorescence intensity (a.u.)
ATCACATCTTAACATTTCATTCTCTGCTCAAAGATTCGATCGGAGTCACCTAGTGCAG | 8620 fluorescence intensity (a.u.)
CAGGATTGCTTGGAGATTCGTGCGGGGACGCGCGGGGTGACGGAGTCACCTAGTGCAG | 9720 fluorescence intensity (a.u.)
CGGACCCCATACACCTCCGCCCGATTCCCGACGCAAATCCCGGAGTCACCTAGTGCAG | 9260 fluorescence intensity (a.u.)
ATCCTGCGATTCCACCATATCCAATCCTCGTATCTTGGGTCGGAGTCACCTAGTGCAG | 8310 fluorescence intensity (a.u.)
AATGTATGATGCCGTTGACTTTTCGACTAACGTTTGACCACGGAGTCACCTAGTGCAG | 29200 fluorescence intensity (a.u.)
